Experimental data: PubChem BioAssay AID1159606 (Sanford-Burnham Center for Chemical Genomics, 2016)
“And” between values parts separate entries of the source, which are not always exact repeats. Equal values may be shown once. The whole screen tested about 360,000 compounds, of which about 7,300 (2%) were called active. Cut-off read from the data, not from the text of the source: active = inhibition above about 50%; inactive = the rest. For the sample, actives were picked, then their nearest neighbours and some compounds at random.

Test: inhibitors of TWEAK-Fn14 signaling, primary screen, luciferase reporter cells, uHTS (AID 1159606)
Conditions: TWEAK-stimulated Fn14 reporter cells, luciferase luminescence, 8 h; at 10 µM; stronger effect = higher value

Structure (SMILES) | inhibition
COC(=O)[C@]12CCCCC=C1N(CCC1=CCCCC1)C(=O)[C@H](CC(=O)NCC1CCCCC1)C2 | 9.77% (inactive)
COc1c(C)c2c(c(O)c1C/C=C(\C)CCC(=O)O)C(=O)OC2 | -6.73% (inactive)
CC(C)NS(=O)(=O)c1ccc(NC(=O)c2cccnc2)cc1 | -3.3% (inactive)
O=C(COC(=O)c1ccccc1)c1ccc2c(c1)OCCO2 | 77.6% (active)
O=C1NC[C@H](CCCCN2C[C@H](Cc3ccccc3)N(Cc3ccccc3)C(=O)C2=O)N(CCc2ccc(O)cc2)C1=O | -9.13% (inactive)
COc1ccc(COC(=O)c2n[nH]c3ccccc23)cc1F | -8.86% (inactive)
CC(Sc1nncn1C)C(=O)NCCC1=CCCCC1 (stereo unspecified) | -1.74% (inactive)
CCC1CCCCN1C(=O)Nc1cccc(NC(=O)N2CCCCC2CC)c1 (stereo unspecified) | -4.07% (inactive)
CCC(=O)N1Cc2cc(C(=O)NCc3cccc(F)c3)nc(-c3cccc(C4=CCCC4)c3)c2[C@H]1CCO | -7.06% (inactive)
CN(C)CCCNC(=O)c1cc(C(=O)Cc2ccc(Cl)cc2)c[nH]1 | 5.27% (inactive)
S=C(NCc1ccco1)Nc1ccc2c(c1)OCCO2 | 2.21% (inactive)
CCOC(=O)C1=CC[C@@H](c2ccccc2)N(S(=O)(=O)c2ccc(C)cc2)[C@H]1c1cccc(OC)c1 | 3.81% (inactive)
Cc1ccc(NC(=O)c2cc([N+](=O)[O-])ccc2Cl)c(O)c1 | 2.69% (inactive)
C#Cc1cc(N2CCN(C(=O)c3ccoc3)CC2)n2nc(-c3cccc(Cl)c3)cc2n1 | -13.9% (inactive)
O=C(O)c1ccc(N/N=C/c2ccc3ncccc3c2)cc1 | 95.2% (active)
COCCNC(=O)c1cc2c(Br)ccc(Br)c2nc1N | 2.81% (inactive)
COc1ccc(-c2[nH]ncc2/C=N/NC(=O)c2cc(Br)ccc2O)c(OC)c1 | 1.37% (inactive)
CCn1c(Cc2ccc(OC)cc2)nnc1SCC(=O)Nc1ccc(N2CCOCC2)cc1 | 4.78% (inactive)
CCN(CC)CCN(C)C(c1ccnc2ccccc12)c1nnnn1-c1ccc2c(c1)OCCO2 (stereo unspecified) | 29.9% (inactive)
CC1(C)CC(=O)C=C(c2ccc(COC(=O)c3cc(F)cc(F)c3)cc2)C1=O | -6.91% (inactive)
CCN(CC)S(=O)(=O)c1cccc(C(=O)NCC(=O)OCC(=O)NCc2ccccc2)c1 | 0.62% (inactive)
N#Cc1ccccc1Sc1ccccc1C(=O)OCC(=O)NC1CCCCC1 | 1.09% (inactive)

Structure (SMILES) | inhibition
CS(=O)(=O)N(CC(=O)N/N=C/c1ccccn1)c1ccc(Oc2ccccc2)cc1 | 4.09% (inactive)
COc1ccc(-c2c(C)cc3oc(=O)cc(-c4ccccc4)c3c2C)cc1F | -37% (inactive)
S=C(NN=Cc1ccccn1)Nc1ccccn1 | 105% (active)
CCOCCCN(C)C1CCN(C(=O)c2oc3ccccc3c2NC(=O)COc2cccc(C)c2)CC1 | -4.99% (inactive)
COc1ccc(C=C(C#N)C#N)c(CSc2ccccn2)c1 | 9.11% (inactive)
CC(Nc1nc(N2CCCC2)nc2ccccc12)c1ccccc1 (stereo unspecified) | -2.01% (inactive)
COCOCCn1cc(CN2CCS(=O)(=O)N(Cc3ccc(-c4ccc(OC)cc4)cc3)C(CC(C)C)C2=O)nn1 (stereo unspecified) | -6.75% (inactive)
C=CCN(CC=C)C(=O)CN1C(=O)c2ccccc2C1=O | 15.1% (inactive)
CCCc1cc(=O)oc2c(C)c(OC(C)C(=O)NCC(O)c3ccccc3)ccc12 (stereo unspecified) | -28.2% (inactive)
Cc1nn(-c2ccccc2)c(C)c1NC(=O)COc1ccc(Cl)cc1Cl | 86.4% (active)
COc1ccc(-c2cc3nc(NCCOc4ccccc4)ccn3n2)cc1 | 5.16% (inactive)
O=C(NC1CCCC1)C1c2ccccc2OCC(=O)N1CC(F)(F)F (stereo unspecified) | 1.42% (inactive)
COc1cccc(CC2(CO)CCCN(CC3=Cc4cc(OC)ccc4OC3)C2)c1 (stereo unspecified) | 37.8% (inactive)
Cc1ccnc(N2C(=O)c3ccc([N+](=O)[O-])cc3C2=O)c1 | 5.4% (inactive)
Cn1c(N2CCOCC2)c(C=O)c2ccccc21 | -2.19% (inactive)
CCOC(=O)[C@H]1[C@H]2COc3ccc(C)cc3[C@@H]2N2C(=O)CN(Cc3ccc(F)cc3)C(=O)[C@@]12C | -5.2% (inactive)
COC(=O)c1cccc(C(=O)N2CCCC(Nc3ccc4c(c3)OCCO4)C2)c1 (stereo unspecified) | 13.2% (inactive)
Cc1nc(Nc2ccc3c(c2)OCCO3)c2nnn(Cc3ccccc3Cl)c2n1 | 94.4% (active)
Cc1nc2nc3c(cn2n1)C(=O)CC(c1ccccc1)C3 (stereo unspecified) | 8.49% (inactive)
O=S1(=O)CCOC[C@H](CC2CCCCC2)N1Cc1ccc(F)cc1 | 3.84% (inactive)
COC(=O)c1cc(NC2c3ccccc3C(=O)N2c2ccc(Cl)cn2)cc(C(=O)OC)c1 (stereo unspecified) | -15.2% (inactive)
Cc1onc(-c2ccccc2Cl)c1C(=O)OCc1nnc(-c2ccccc2)o1 | -0.22% (inactive)

Structure (SMILES) | inhibition
Cn1c(SCC(=O)Nc2ccc(Cl)cc2)nc(O)cc1=O | 80.5% (active)
Cc1ccc2occ(/C=N/NC(=O)c3ccccc3C)c(=O)c2c1 | 70.5% (active)
Cc1ccccc1C(CC(=O)c1cccs1)C(C#N)C#N (stereo unspecified) | 83.8% (active)
CCOC(=O)c1c(C2CC2)csc1NC(=O)CSCc1c(C)noc1C | -9.7% (inactive)
COc1ccc(-c2cc(C(F)(F)F)nc(S(C)(=O)=O)n2)cc1OC | 76.2% (active)
CCOc1ccc(/C(O)=C2\C(=O)C(=O)N(c3ccc(OC)cc3)C2c2ccccc2[N+](=O)[O-])cc1 (stereo unspecified) | 68.4% (active)
COc1cc([N+](=O)[O-])ccc1NC(=S)N1CCN(c2ccccn2)CC1 | -16.1% (inactive)
C=CCn1c(=NC(=O)c2cccs2)sc2cc(NC(C)=O)ccc21 | -34.5% (inactive)
O=C(O)Cc1ccc(NCc2ccccc2Cl)cc1 | 22.4% (inactive)
CCCCCCCCN1C(=O)[C@H](CC(=O)NCc2cccc3ccccc23)C[C@@]2(C(=O)OC)CCCCC=C12 | -1.79% (inactive)
COc1ccc(-c2c(C)nn3c(N4CCC(C(=O)N5CCCCC5)CC4)cc(C)nc23)cc1OC | -3.08% (inactive)
NS(=O)(=O)c1ccc(NC(=O)COC(=O)c2c3c(nc4ccccc24)/C(=C\c2ccc4c(c2)OCO4)CCC3)cc1 | 55.8% (active)
Cc1ccsc1C(=O)OCC(=O)Nc1cccc(F)c1 | -31.6% (inactive)
CN1CCN(c2ccc3c(c2)OC[C@H](Cc2ccccc2)NS3(=O)=O)CC1 | -3.51% (inactive)
COC(=O)[C@]12CCCCC=C1N(CCC1=CCCCC1)C(=O)[C@H](CC(=O)N1CCSCC1)C2 | -9.15% (inactive)
C[C@@H]1CC2=C(C(=O)OC(C)(C)O2)[C@@H](C2CC2)O1 | 4.57% (inactive)
O=C(CC(O)(C(F)(F)F)C(F)(F)F)Nc1ccc(Cl)c(Cl)c1 | 56.3% (active)
O=C(COc1ccccc1)N1CCN=C1SCc1cccc(F)c1 | -2.31% (inactive)
CC1CN(S(=O)(=O)c2ccc(C(=O)Nc3sccc3C(N)=O)cc2)CC(C)O1 (stereo unspecified) | -0.86% (inactive)
O=C(Nc1cccc(NC(=O)N2CCN(c3ccccc3)CC2)c1)N1CCN(c2ccccc2)CC1 | 86.3% (active)
CC(=O)C1C(c2ccc(Cl)cc2)c2c(n[nH]c2C)CC1(C)O (stereo unspecified) | -9.34% (inactive)
COc1ccc(CCNC(=O)COC(=O)Cc2cccc(F)c2)cc1 | -0.83% (inactive)

Structure (SMILES) | inhibition
CCCCNC(=O)OCCSCCS(=O)(=O)c1ccc(Cl)cc1 | -5.78% (inactive)
Cc1c(NC(=O)C(C)OC(=O)c2ccccc2O)c(=O)n(-c2ccccc2)n1C (stereo unspecified) | 2.88% (inactive)
Cc1ccccc1OCC(=O)Nc1ccc(N2CCN(C(=O)C(C)C)CC2)c(Cl)c1 | 70.6% (active)
Nn1c(SCC(=O)Nc2ccc3c(c2)CCC3)nnc1C1CC1 | 1.14% (inactive)
CCN1CCN(C(=O)CCN2C(=O)c3ccccc3C2=O)CC1 | -7.32% (inactive)
Cn1c(=O)oc2cc(S(=O)(=O)N3CCC(C(=O)Nc4ccc(OC(F)(F)F)cc4)CC3)ccc21 | -4.22% (inactive)
CC(C)Oc1ccc(Cc2n[nH]c(=S)n2Cc2ccccc2)cc1Cl | 92.2% (active)
COc1cccc(NS(=O)(=O)c2ccc3[nH]cc(C(=O)NCCCOC(C)C)c(=O)c3c2)c1 | -0.08% (inactive)
COc1ccc([C@H]2CC(=O)C[C@@H](CCn3cc(CC4CCCC4)nn3)O2)cc1 | 7.34% (inactive)
COc1ccc(CCNC(=O)CCC(=O)NC2CCCCC2)cc1OC | 4.09% (inactive)
CCN(c1ccccc1)S(=O)(=O)c1cc2c(cc1C)n(C)c(=O)c(=O)n2C | -4.66% (inactive)
COc1ccccc1NC(=O)Nc1nnc(Cc2ccc(F)cc2)s1 | -26.6% (inactive)
Cn1c(-c2ccc(C(F)(F)F)cc2)cc2onc(-c3ccccc3)c2c1=O | 51.4% (active)
CC(C)=CCCC1(C)C=Cc2c(ccc3c2[nH]c2cc(O)c(C)cc23)O1 (stereo unspecified) | 67% (active)
COc1ccc(OC)c(/C(C)=N\NC(=O)c2cc3cc(Cl)ccc3n2C)c1 | 5.37% (inactive)
O=S1(=O)CCC(NC(=S)SCc2ccccc2Br)C1 (stereo unspecified) | 54.2% (active)
O=C(Cn1c(NCCO)nc2ccccc21)c1ccc(Cl)cc1Cl | 22.5% (inactive)
CCCCc1ccc(NS(=O)(=O)c2cccc(C(=O)N3CCCN(C)CC3)c2)cc1 | 13.3% (inactive)
COC(=O)[C@H]1[C@H]2C[C@H]3c4[nH]c5ccccc5c4CCN3C[C@@H]2CC[C@@H]1O | 27.2% (inactive) and 5.66% (inactive)
CCN(CC)C(=O)CC1(c2ccccc2OC)CCOC(C(C)C)C1 (stereo unspecified) | -4.31% (inactive)
